In PubChem BioAssay AID504333 (National Center for Advancing Translational Sciences (NCATS), 2011):
Among all 360,000 compounds or so, about 16,000 (4.4%) were called active. About 9% were inconclusive and are not listed. For the sample, actives were picked, then their nearest neighbours and some compounds at random. Values without a mark were called inactive. The call rests on the fitted dose curve; in most records, active means well fitted inhibition curve with a large enough effect; inconclusive means small, poorly fitted or top-dose-only effect; inactive means no such curve, though single readings can be large or run the other way.

target: Bromodomain adjacent to zinc finger domain protein 2B (Homo sapiens) (UniProt Q9UIF8); assay: qHTS Assay for Inhibitors of BAZ2B; conditions: AlphaScreen BAZ2B-H3K14Ac peptide displacement; series mostly up to 114 µM; activity change, negative = inhibition: at the top concentration; further: nearly all actives have a fitted effect of over 60% in size
Outline: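 BAZ2B 50 nM plus b-H3(5-23)K14Ac 50 nM, PBS pH 7.4/0.01% Tween-20, 30 min RT; compound added (max 110 uM), 30 min RT; streptavidin donor/Ni-chelate acceptor beads 10 ug/mL final, 20 min dark; AlphaScreen read.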
On the % scale 0 is the no-effect control and ±100 the full control effect; potency means the concentration at half of the fitted maximal effect.

Sequence of Bromodomain adjacent to zinc finger domain protein 2B (Homo sapiens) (Q9UIF8 whole entry, looked up, the tested form may be a part): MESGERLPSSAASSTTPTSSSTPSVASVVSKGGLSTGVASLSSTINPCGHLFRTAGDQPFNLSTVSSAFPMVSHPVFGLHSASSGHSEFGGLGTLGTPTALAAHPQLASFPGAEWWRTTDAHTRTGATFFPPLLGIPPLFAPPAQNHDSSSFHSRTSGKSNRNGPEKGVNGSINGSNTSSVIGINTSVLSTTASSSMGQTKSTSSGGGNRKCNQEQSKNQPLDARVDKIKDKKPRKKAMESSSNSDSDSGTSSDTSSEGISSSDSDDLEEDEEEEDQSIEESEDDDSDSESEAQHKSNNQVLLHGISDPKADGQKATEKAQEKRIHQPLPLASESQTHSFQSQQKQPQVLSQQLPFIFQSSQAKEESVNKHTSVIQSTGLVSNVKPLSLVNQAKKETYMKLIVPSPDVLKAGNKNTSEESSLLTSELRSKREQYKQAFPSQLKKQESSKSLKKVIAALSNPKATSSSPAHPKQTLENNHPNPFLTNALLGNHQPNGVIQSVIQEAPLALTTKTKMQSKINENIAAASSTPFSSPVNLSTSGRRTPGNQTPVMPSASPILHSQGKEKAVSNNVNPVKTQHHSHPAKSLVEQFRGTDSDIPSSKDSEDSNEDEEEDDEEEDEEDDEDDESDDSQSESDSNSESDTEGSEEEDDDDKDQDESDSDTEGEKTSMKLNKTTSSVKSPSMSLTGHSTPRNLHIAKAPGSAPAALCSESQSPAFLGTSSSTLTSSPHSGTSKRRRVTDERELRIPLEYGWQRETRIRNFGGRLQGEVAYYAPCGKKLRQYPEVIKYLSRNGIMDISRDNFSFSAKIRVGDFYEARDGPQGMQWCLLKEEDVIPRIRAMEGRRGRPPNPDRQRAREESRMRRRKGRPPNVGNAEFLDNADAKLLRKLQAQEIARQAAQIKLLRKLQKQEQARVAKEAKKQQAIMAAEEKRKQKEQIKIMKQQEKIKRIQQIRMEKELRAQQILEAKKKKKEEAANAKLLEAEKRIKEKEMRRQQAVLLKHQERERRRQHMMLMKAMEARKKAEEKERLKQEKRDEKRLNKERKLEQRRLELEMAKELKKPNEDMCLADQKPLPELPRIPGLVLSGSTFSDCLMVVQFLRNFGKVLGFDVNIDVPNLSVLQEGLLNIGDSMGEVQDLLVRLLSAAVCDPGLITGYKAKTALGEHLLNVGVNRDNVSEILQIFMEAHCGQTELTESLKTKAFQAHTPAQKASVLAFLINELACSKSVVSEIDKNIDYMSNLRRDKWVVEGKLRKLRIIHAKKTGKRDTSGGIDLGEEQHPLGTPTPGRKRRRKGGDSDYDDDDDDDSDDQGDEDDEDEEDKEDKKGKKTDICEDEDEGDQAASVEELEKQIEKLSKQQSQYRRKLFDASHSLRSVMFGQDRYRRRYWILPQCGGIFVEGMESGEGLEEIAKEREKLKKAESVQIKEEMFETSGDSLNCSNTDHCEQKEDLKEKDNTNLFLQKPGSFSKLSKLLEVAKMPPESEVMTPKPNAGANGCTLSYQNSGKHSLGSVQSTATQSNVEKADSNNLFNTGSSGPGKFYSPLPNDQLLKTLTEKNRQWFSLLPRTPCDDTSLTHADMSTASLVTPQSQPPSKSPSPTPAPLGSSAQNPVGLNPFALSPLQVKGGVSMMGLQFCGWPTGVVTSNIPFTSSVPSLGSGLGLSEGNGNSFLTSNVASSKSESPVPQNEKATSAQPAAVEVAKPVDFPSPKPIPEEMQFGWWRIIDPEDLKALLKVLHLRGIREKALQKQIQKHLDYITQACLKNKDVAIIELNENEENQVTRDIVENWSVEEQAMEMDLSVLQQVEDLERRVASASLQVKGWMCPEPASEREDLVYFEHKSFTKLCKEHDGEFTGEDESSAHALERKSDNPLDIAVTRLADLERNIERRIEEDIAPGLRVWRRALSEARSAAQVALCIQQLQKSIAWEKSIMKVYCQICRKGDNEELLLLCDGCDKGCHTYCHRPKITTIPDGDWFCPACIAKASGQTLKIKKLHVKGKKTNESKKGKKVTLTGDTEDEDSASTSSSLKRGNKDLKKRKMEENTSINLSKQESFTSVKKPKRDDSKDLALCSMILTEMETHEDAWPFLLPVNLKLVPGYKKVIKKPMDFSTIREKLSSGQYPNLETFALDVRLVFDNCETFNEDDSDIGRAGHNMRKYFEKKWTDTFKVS

SMILES	Potency	activity change, negative = inhibition
Oc1c(CN2CCN(c3ccc(F)cc3)CC2)cc(Cl)c2cccnc12	22.4 µM (active)	
OCc1cnc(SCc2ccc(F)cc2)n1Cc1ccc(F)cc1		1.23%
COc1cccc(CC(=O)Nc2ccc(-c3csc(C)n3)cc2)c1		-13.6%
CCc1ccc(OCC2c3cc(OC)c(OC)cc3CCN2C(C)=O)cc1 (centres undefined)		-16.9%
COc1c(O)cc2oc(-c3ccc(O)c(O)c3)cc(=O)c2c1O	50.1 µM (active)	
CCOc1cccc(C(=O)Nc2nnc(S(=O)(=O)N(C)c3ccc(C)cc3)s2)c1		-2.91%
CCOC(=O)C1CCN(C(=O)/C=C/c2cc(OC)c(OC)c(OC)c2)CC1		6.29%
O=S(=O)(NCCc1nnc2ccc(SCc3ccc(Cl)cc3Cl)nn12)c1ccccc1		-33.8%
CC1CCN(S(=O)(=O)c2ccc3c(ccn3CC(=O)O)c2)CC1		-4.21% [at 57.1 µM]
COc1ccccc1C(=O)OCc1cc(=O)n2nc(-c3cccs3)sc2n1		-31.5%
COc1ccc(-c2csc(NC(=O)COC(=O)c3ccc(Br)o3)n2)cc1		-0.695%
COC(=O)c1cnc(N2CCN(c3ccccc3OC)CC2)c2ccccc12		42.6%
CCOc1ccc(CNC(=O)c2ccc3nc(CC)c(CC)nc3c2)cc1OC		-2.35%
CCOc1ccccc1NC(=O)CN1CCCN(Cc2cccc(Cl)c2)S1(=O)=O		-0.932%
O=C(NCc1ccccc1)c1ccc2c(c1)nc1n2CCCCC1		7.55%
COc1ccc(OCC(=O)Nc2ccc(N3CCC(C)CC3)cc2)cc1		-9.42%
CCOc1ccc(NC(=O)c2c(NC(=O)Cc3ccccc3)sc3c2CCC(C)C3)cc1 (centres undefined)		-21.1%
CCCC(=O)Nc1ccc2oc(-c3ccc(O)c(Br)c3)nc2c1		2.4%
Cc1csc(SCC(=O)Nc2sccc2C#N)n1	56.2 µM (active)	
CC(C)(C)c1ccc(C(=O)NCC(c2ccco2)S(=O)(=O)c2ccc(F)cc2)cc1 (centres undefined)		-17.7%
Cn1c(=O)c2c(SCC(=O)NCC3CCCO3)nc(-c3ccccc3F)nc2n(C)c1=O (centres undefined)		6.48%
CC1CCCN(c2csc3ccc(F)cc3c2=O)C1 (centres undefined)		-14.5%
CN(C)c1nc(-c2cccnc2)nc(-c2ccc(Cl)cc2)c1C#N		-4.97%
NC(=O)CCN1CCN(S(=O)(=O)/C=C/c2ccccc2)CC1		3.29%
COc1cccc(-c2nc(S(=O)(=O)c3ccc(C)cc3)c(NCc3ccccc3)o2)c1		17.1%

SMILES	Potency	activity change, negative = inhibition
Cc1cc(C(=O)N/N=C/c2ccccn2)c2ccccc2n1		13%
O=S(=O)(NCc1ccccn1)c1ccc(F)cc1		-2.51%
COc1ccc(-c2cn3nc(N4CCCC(C(=O)NCCCOC(C)C)C4)sc3n2)cc1 (centres undefined)		-28%
CC1=C(C(=O)N2CCN(c3cccc(C(F)(F)F)c3)CC2)C2(CCCCC2)OC1=O		-9.34%
CCOc1ccccc1C(=O)NCc1ccc2c(c1)CCN2C(=O)c1ccc(F)cc1		-8.29%
Cn1c2ccccc2c(=O)c2c(=O)n(Cc3ccco3)c(COc3ccccc3)nc21	56.2 µM (active)	
O=C(Nc1nnc(C2CC2)s1)c1cc(Cl)sc1Cl		-15.5%
O=C(CSc1ncn[nH]1)NCc1ccc2c(c1)OCO2		-10.9%
Cc1cc(C)c(NC(=O)Cn2c(SCC(=O)NCc3ccccc3)nc3ccccc32)c(C)c1		-19.9%
Brc1ccc2c(c1)NC(c1cccnc1)=NC(c1ccccc1)=N2		-2.3%
Cc1ccc(C(=O)OCc2nc(N)nc(Nc3ccccc3C)n2)cc1		-38.2%
O=[N+]([O-])c1ccccc1Nc1ccc(O)cc1	39.8 µM (active)	
Cc1ccc(S(=O)(=O)N2[C@@H](c3ccccc3F)C(C(=O)O)=CC[C@H]2c2ccc(Cl)cc2)cc1		-5.93%
Cc1ccc(NS(=O)(=O)c2ccc(N/N=C/c3ccccc3OCC(=O)O)c([N+](=O)[O-])c2)c(C)c1	7.94 µM (active)	
Nc1ccccc1SC(C[N+](=O)[O-])c1ccccc1 (centres undefined)	44.7 µM (active)	
Cc1nc2ccn(Cc3cccs3)c(=O)c2cc1C(=O)NCc1ccc(Cl)cc1		-15.8%
Oc1ccc(/C=N/N(Cc2ccccc2)c2ccccc2)cc1	39.8 µM (active)	
COc1ccc(S(=O)(=O)c2c(Nc3cccc(Cl)c3)sc(C(=O)c3ccccc3)c2N)cc1		-20.4%
Cc1c(C)c(C)c(S(=O)(=O)NCCc2ccccn2)c(C)c1C		-3.43%
O=C1c2ccccc2C(=O)c2c1cccc2N1CCN(Cc2ccccc2)CC1	5.01 µM (active)	
CCOc1ccccc1CNCc1c(C(=O)O)c(C)n(Cc2ccc(C)cc2)c1C		-15.7%
Cc1ccc(NC(=O)CSc2nc3c([nH]c4ccccc43)c(=O)n2-c2ccccc2)cc1Cl		1.24%
O=S1(=O)CCN(Cc2ccccc2Cl)CC1		8.6%
CCc1ccc(CNC(=O)c2ccc(CS(=O)c3ccc(Br)cc3)o2)cc1 (centres undefined)		0.453%
